Sampled rows, rich in hits. Any-hit rate of the full collection: about 8.3%.
HCV inh: blocks hepatitis C virus | Huh7.5.1 HCVcc-Cre infection, luciferase reporter, 44 h | Potency, µM (highest dose often 41.8 µM), hits mostly inhibitors | 340,000 compounds, 3.4% hits | AID 651820
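Seed cells (1,000/well) for 4 h; treat with compound and infect with HCVcc-Cre, moi about 0.5. Incubate 44 h, then detect luciferase activity.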
HCMV antiviral: human cytomegalovirus inhibition. HFF cells, HCMV-luciferase reporter, 72 h; active compounds read low. activity change, negative = inhibition, % at 57.5 µM. 410,000 compounds, 4.5% hits; in the data active = activity change below about -60%; inconclusive = no clear call, values can overlap the other calls; inactive = above about -39%
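HFF cells seeded 16 h at 37C, treated with compounds, infected with luciferase-reporter HCMV at MOI 1 PFU/cell; luciferase read at 72 h post infection, normalized to buffer-only and Salinomycin controls.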
Marburg entry inh: blocks Marburg virus binding to or entry into cells | Marburg virus pseudotyped entry inhibition, cell reporter | Potency, µM (doses to about 37.8 µM), most hits filed as inhibitors | 300,000 compounds, 1.8% hits | AID 540276; calls by dose curve; tested in HEK293 cells
Lassa entry inh: Lassa virus entry inhibition; Lassa virus pseudotype entry inhibition, cell reporter; Potency, µM (titrated, usually from 37.9 µM), hits mostly inhibitors; 300,000 compounds, 1.2% hits; calls by dose curve; tested in HEK293 cells; also: nearly all actives have a fitted effect of over 50% in size
FMDV antiviral: antivirals against foot and mouth disease virus; FMDV antiviral cell-based qHTS; 410,000 compounds, 1.2% hits; Potency, µM (top dose mostly 57.9 µM), usual class: inhibitors; calls by dose curve; tested in HEK293T cells; also: read-out not given here; nearly all actives have a fitted effect of over 45% in size
FBPA Giardia inh: blocks Giardia fructose-bisphosphate aldolase activity; purified Giardia FBPA; 290,000 compounds, 0.71% hits; A8B2U2; Potency, µM (highest dose often 59.6 µM), hits mostly inhibitors; AID 2451; also: nearly all actives have a fitted effect of over 55% in size
Target sequence (A8B2U2 whole entry, looked up): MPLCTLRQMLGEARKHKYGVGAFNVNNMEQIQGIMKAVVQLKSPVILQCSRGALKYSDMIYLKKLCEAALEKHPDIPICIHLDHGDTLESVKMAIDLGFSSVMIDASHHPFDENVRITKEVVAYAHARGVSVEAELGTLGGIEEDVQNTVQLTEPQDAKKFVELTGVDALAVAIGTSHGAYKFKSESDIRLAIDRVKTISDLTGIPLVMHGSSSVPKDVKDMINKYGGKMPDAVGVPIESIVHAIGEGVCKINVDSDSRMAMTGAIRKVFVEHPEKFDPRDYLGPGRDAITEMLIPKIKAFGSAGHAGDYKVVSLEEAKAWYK
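Giardia FBPA (40 nM reagent) was preincubated 10 min at RT with compound (up to 57.5 uM final), then substrate plus GAPDH/TPI/NAD/arsenate coupling system with diaphorase/resazurin was added; resorufin fluorescence (525/598 nm) was read after 20 min.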
Hits are given with their value; [ ] = dose if it differs, or a comment. Unless noted, calls follow the shape of the dose curve; as a rule, active = well fitted curve in the direction sought with a large enough effect; inconclusive = small, poorly fitted or top-dose-only effect, or another doubt; inactive = no such curve, though single readings can be large; an effect the other way counts as inactive or inconclusive.

Cc1ccc(CC(=O)N2CCN(c3cccc(C(F)(F)F)c3)CC2)cc1 was read as HCV inh inactive, HCMV antiviral inactive, Marburg entry inh inactive, Lassa entry inh inconclusive and FMDV antiviral inactive.
Screening CC[C@H](C)[C@H](NC(=O)[C@H](Cc1ccc(O)cc1)NC(=O)[C@H](Cc1cnc[nH]1)NC(=O)[C@H](CCCNC(=N)N)NC(=O)[C@H](CC(C)C)NC(=O)[C@H](C)NC(=O)[C@H](CO)NC(=O)[C@H](Cc1ccc(O)cc1)NC(=O)[C@H](Cc1ccc(O)cc1)NC(=O)[C@H](CCCNC(=N)N)NC(=O)[C@H](C)NC(=O)[C@H](CCSC)NC(=O)[C@H](CC(=O)O)NC(=O)[C@H](CCC(=O)O)NC(=O)[C@H](C)NC(=O)[C@@H]1CCCN1)C(=O)N[C@@H](CC(N)=O)C(=O)N[C@@H](CC(C)C)C(=O)N[C@H](C(=O)N[C@H](C(=O)N[C@@H](CCCNC(=N)N)C(=O)N[C@@H](CCC(N)=O)C(=O)N[C@@H](CCCNC(=N)N)C(=O)N[C@@H](Cc1ccc(O)cc1)C(N)=O)[C@@H](C)O)[C@@H](C)CC returned FBPA Giardia inh inactive.
CCN(CC)S(=O)(=O)c1cccc(C(=O)Nc2ccc(Cl)cn2)c1 was read as HCV inh 3.55µM, HCMV antiviral inactive, Marburg entry inh inconclusive, Lassa entry inh inconclusive, FMDV antiviral inconclusive and FBPA Giardia inh inactive.
Screening COCCN(CCOC)Cc1c(O)ccc2c1O/C(=C\c1ccc(C)o1)C2=O returned HCV inh inactive, HCMV antiviral -88, Marburg entry inh inactive, Lassa entry inh inactive, FMDV antiviral inactive and FBPA Giardia inh inconclusive.
N#CCCn1c(=O)c(-c2cccc(C#N)c2)nc2cnc(N3CCOCC3)nc21 was read as FMDV antiviral inactive and FBPA Giardia inh inactive.
`O=S(=O)(Nc1ccc2c(c1)nc1n2CCN(Cc2ccccc2)C1)c1ccc(F)cc1` gave HCV inh inconclusive, HCMV antiviral inactive, Marburg entry inh inactive, Lassa entry inh inactive, FMDV antiviral inactive and FBPA Giardia inh inactive.
`CN(Cc1cccc(F)c1)CC(O)COCc1ccccc1Cl` (stereo not drawn) gave HCV inh inactive, HCMV antiviral inactive, Marburg entry inh inactive, Lassa entry inh inactive, FMDV antiviral inactive and FBPA Giardia inh inconclusive.
For N#C/C(=C\c1ccccn1)c1ccccn1 the results were HCV inh inconclusive, HCMV antiviral -74, Marburg entry inh inconclusive, Lassa entry inh inconclusive, FMDV antiviral inactive and FBPA Giardia inh inactive.
For Cc1nc2ncnn2c(N2CCN(c3cccc(C(F)(F)F)c3)CC2)c1C the results were HCV inh 0.891µM, HCMV antiviral -101.0, Marburg entry inh inactive, Lassa entry inh inconclusive, FMDV antiviral inconclusive and FBPA Giardia inh inactive.
`C/C(=N\NC(=O)c1ccoc1C)c1ccc(Cl)s1` gave HCV inh inactive, HCMV antiviral inactive, FMDV antiviral inactive and FBPA Giardia inh inactive.
Screening C[C@@H]([C@H](O)c1ccc(O)cc1)N1CCC(Cc2ccccc2)CC1 returned Marburg entry inh 20.6µM, FMDV antiviral inactive and FBPA Giardia inh inactive.
For O=[N+]([O-])c1ccc(Oc2cccc3cccnc23)c([N+](=O)[O-])c1 the results were HCV inh inactive, HCMV antiviral -69.0, Marburg entry inh inconclusive, Lassa entry inh inconclusive, FMDV antiviral inconclusive and FBPA Giardia inh 19.9µM.
For Cc1ccc(-c2onc(C)c2C)cc1S(=O)(=O)N1CCOc2ccc(Cl)cc21 the results were HCMV antiviral -62, Lassa entry inh inactive and FMDV antiviral inconclusive.
CC(C)(C)c1ccc(C(=O)Nc2ccc(C(=O)OCc3cc(=O)n4ccsc4n3)cc2)cc1 was read as HCMV antiviral inactive, Lassa entry inh inactive and FMDV antiviral 14µM.
Screening Cc1nc(NC(C)c2ccccc2)c2oc3ccccc3c2n1 (stereo not drawn) returned HCV inh 6.3µM, HCMV antiviral -65, Marburg entry inh inconclusive, Lassa entry inh inconclusive, FMDV antiviral 13µM and FBPA Giardia inh inactive.
`Cn1c(=O)c2c(nc(N3CCN(c4ccccn4)CC3)n2Cc2ccc(Cl)cc2Cl)n(C)c1=O` gave HCV inh inactive, HCMV antiviral inactive, Marburg entry inh inactive, Lassa entry inh inactive and FMDV antiviral inactive.
For CCN(CC)S(=O)(=O)c1ccc(O)c(NC(=O)CN2CCc3ccccc3C2)c1 the results were HCV inh inactive, HCMV antiviral inactive, Marburg entry inh inactive, Lassa entry inh inactive, FMDV antiviral inactive and FBPA Giardia inh inactive.
`CC(=O)OC/C=C(C)/C=C/C=C(C)/C=C/C1=C(C)CCCC1(C)C` gave FMDV antiviral inactive and FBPA Giardia inh inactive.
`COc1ccc(-n2c(=O)c3sc4ccccc4c3n(CC(=O)NCc3ccccc3)c2=O)cc1` gave HCMV antiviral -105, Marburg entry inh inactive, Lassa entry inh inactive and FMDV antiviral inactive.
For CC(=O)c1ccc(N2CCN(C(=O)CCC(=O)c3cccs3)CC2)cc1 the results were HCV inh inactive, HCMV antiviral -82.4, Marburg entry inh inactive, Lassa entry inh inactive, FMDV antiviral inactive and FBPA Giardia inh inactive.

Source: PubChem BioAssay (National Center for Advancing Translational Sciences (NCATS))
